# Experimental data from PubChem BioAssay (NCI).
# Compounds without any hit were thinned out: in the full panel of roughly 79,000, 15% have a hit. Activity calls are given as the source filed them. No stated cut-off is given here; in the data, active means growth inhibition above about 70%; inactive means the rest.
# Assay: NCI Yeast Anticancer Drug Screen. Data for the sgs1 mgt1 strain (AID 161);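 further: 0% = growth of cultures given vehicle only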
# Settings: S. cerevisiae sgs1 mgt1 strain, at 50.0 µM, stronger effect = higher value
# How it was run: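 Compounds are added to genetically altered yeast, and growth is compared with cultures given vehicle alone to give percent inhibition.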
row,Structure (SMILES),growth inhibition
1,Clc1ccc(-c2nc3ccc(Cl)cc3[nH]2)cc1,-30.9% (inactive)
2,O=C1c2ccccc2NC(=O)C2C1C(c1ccccc1)CC2(O)c1ccccc1 (stereo not given),72% (active)
3,COc1ccc(CC2C(=O)NC(C)C(=O)N(C)C3Cc4ccc(cc4)Oc4cc(ccc4O)CC(C(=O)NC(C)C(=O)NC(C)C(=O)N2C)N(C)C3=O)cc1 (stereo not given),66.5% (inactive)
4,O=C1c2cccnc2-c2nccc3c2c1nc1cc(Br)ccc13,89.9% (active)
5,CCN(C(=O)O)c1ccc(/C=C/c2ccnc3ccccc23)cc1,40.1% (inactive)
6,O=C(/C=C/c1cccc(Cl)c1)c1ccccc1,98% (active)
7,O.O.O=C(O)C(O)C(O)C(OC1OC(CO)C(O)C(O)C1O)C(O)CO.O=C(O)C(O)C(O)C(OC1OC(CO)C(O)C(O)C1O)C(O)CO.[NH-]C1CCCCC1[NH-].[Pt+2] (stereo not given),99.7% (active)
8,O=C(N=c1sc2ccccc2s1)N=c1sc2ccccc2s1,47.6% (inactive)
9,Cc1ccsc1/C=N/Nc1ccc2ccccc2n1,86.8% (active)
10,CC(C)(C)C1=NC(=S)SC2=NC(=O)C3(NN21)c1ccccc1-c1ccccc13,86.6% (active)
11,COC(=O)c1ccc(OC)cc1,49.8% (inactive)
12,Cc1ccc(/C=C2\CN(C)CC3=C2NC(=S)NC3c2ccc(C)cc2)cc1 (stereo not given),30.6% (inactive)
13,O=C1NC(=O)/C(=C/C=C/c2ccccc2)S1,47.8% (inactive)
14,Nc1ccc(Cc2ccc(N)cc2[N+](=O)[O-])c([N+](=O)[O-])c1,66.8% (inactive)
15,COc1ccccc1/C=C\C(=O)c1ccccc1,99.2% (active)
16,NNC(=S)NN/C=C(\C=Nc1ccccc1)[N+](=O)[O-],65.5% (inactive)
17,CCCCCCCCCCCCCCCCCO,50% (inactive)
18,COc1cc(C(c2cc3c(cc2O)OCO3)N2CCOCC2)cc(OC)c1OC (stereo not given),17% (inactive)
19,O=C1OCc2cccc3cccc1c23,70.3% (active)
20,CSC(=S)NNC(C)c1nccc2ccccc12 (stereo not given),98.8% (active)

row,Structure (SMILES),growth inhibition
1,N#Cc1c(Cl)nc2ccccc2c1N=[N+]=[N-],56.2% (inactive)
2,CC(C)(C)CC(C)(C)c1ccc(OCCSC(=N)N)cc1,99.2% (active)
3,COC1CCC(O)C(CO)O1 (stereo not given),99.7% (active)
4,CC(=O)N(C1=C(Cl)C(=O)c2ccccc2C1=O)c1ccc(Cl)cc1,99.2% (active)
5,Cc1nc(N2N=C(c3ccc(Cl)cc3)CCC2=O)sc1[N+](=O)[O-],83.7% (active)
6,Cn1c2c(c3ccccc31)CCN1C[C@@H]3CCCC[C@H]3C[C@@H]21,74.4% (active)
7,Cn1cc(NC(=O)Nc2cc(C(=O)Nc3cc(C(=O)Nc4ccc5cc(S(=O)(=O)O)cc(S(=O)(=O)O)c5c4)n(C)c3)n(C)c2)cc1C(=O)Nc1cc(C(=O)Nc2ccc3cc(S(=O)(=O)O)cc(S(=O)(=O)O)c3c2)n(C)c1,93.5% (active)
8,CC(=O)Oc1c(Cl)cc(Cl)cc1C(c1cc(Cl)cc(Cl)c1OC(C)=O)C(Cl)(Cl)Cl,83.9% (active)
9,CCCCCc1ccc2cc(C(=O)O)[nH]c2c1,95% (active)
10,C/C(=N/O)c1cc([N+](=O)[O-])c(O)cc1O,89.2% (active)
11,CCOC(=O)CNC(=O)Sc1ccc(C(C)(C)C)cc1C,82% (active)
12,S=C(N/N=C1\C=Cc2ccccc2C1)N/N=C1\C=Cc2ccccc2C1,41.7% (inactive)
13,Cc1cccc(Nc2c3c(nc4ccccc24)CCCCC3)c1,86.8% (active)
14,Cc1ccc(NS(=O)(=O)c2ccc(C)cc2)cc1,26.8% (inactive)
15,CCOC(=O)C(=CNC(=S)Nc1c(CC)cccc1C(C)(C)C)C(=O)OCC,77% (active)
16,COC1/C=C/OC2(C)Oc3c(C)c(OC(C)=O)c4c(c3C2=O)C(=O)C=C(NC(=O)/C(C)=C\C=C\C(C)C(O)C(C)C(O)C(C)C(OC(C)=O)C1C)C4=O (stereo not given),6% (inactive)
17,O=C(O)c1ccc(/C=C2\COc3ccccc3C2=O)cc1,83.1% (active)
18,Cc1c2c(c(C)c3ccncc13)S(=O)(=O)c1ccccc1-2,55.3% (inactive)
19,Oc1c(Cl)cc(Cl)c2cccnc12,97.7% (active)
20,Cc1ccc(S(=O)(=O)Nc2ccc3c(c2)C(=O)c2ccccc2-3)cc1,91.3% (active)
